# Laboratory results: PubChem BioAssay (Tox21)
# Values without a mark were called inactive. Inconclusive results are not listed. Where a call stands in place of a potency, no number is given. Active and inactive are the calls of the source. Unless noted, calls come from the whole dose curve; as a rule, active = well fitted curve in the direction sought with a large enough effect in the repeat runs; inconclusive = weak or mixed curves; inactive = no such curve, though single readings can be large; an effect the other way counts as inactive or inconclusive.
# Legend:
# [1] = A CellTox Green Cytotoxicity Assay to monitor cytotoxicity in HepG2 cells - 8 hour (AID 1224890); note: nearly all actives have a fitted effect of over 45% in size
# Method in brief: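 Cells and non-lytic dye reagent are dispensed together (600 HepG2 cells/well) and incubated 5 h before DMSO compound transfer. Kinetic fluorescence is then recorded in the same wells during 40 h at 37 C.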
# [2] = qHTS assay to identify small molecule antagonists of the estrogen receptor alpha (ER-alpha) signaling pathway using the BG1 cell line in the presence of 0.1 nM 17-beta-estradiol - cell viability counter screen (AID 1259241); note: nearly all actives have a fitted effect of over 40% in size
# Method in brief: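 The cell line endogenously expresses full-length ER-alpha and carries four EREs driving luciferase. Cells are cultured 5 days hormone-free, treated 22 hr with compounds and 0.1 nM estradiol, then viability is read by fluorescence.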
# [3] = qHTS assay to identify small molecule antagonists of the androgen receptor (AR) signaling pathway using the MDA cell line in the presence of 0.5 nM R1881 - cell viability counter screen (AID 1259242); note: nearly all actives have a fitted effect of over 45% in size
# Method in brief: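 Steps: plate MDA-kb2 cells, rest 5 hr at 37C without CO2; pin in compounds in DMSO; add R1881 to 0.5 nM final; incubate 16 hr; add CellTiter-Fluor, 30 min; read fluorescence.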
# [4] = biological target: Androgen receptor (Homo sapiens) (UniProt P10275); assay: qHTS assay to identify small molecule antagonists of the androgen receptor (AR) signaling pathway using the MDA cell line in the presence of 0.5 nM R1881 (AID 1259243); note: nearly all actives have a fitted effect of over 50% in size
# Method in brief: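 Stably transfected MDA-kb2 cells express luciferase from an MMTV promoter bearing both AR and GR response elements. Compounds plus 0.5 nM R1881 (final) were incubated 16 hr at 37C without CO2, then luminescence measured.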
# [5] = biological target: Estrogen receptor (Homo sapiens) (UniProt P03372); assay: qHTS assay to identify small molecule antagonists of the estrogen receptor alpha (ER-alpha) signaling pathway using the BG1 cell line in the presence of 0.1 nM 17-beta-estradiol (AID 1259244); note: nearly all actives have a fitted effect of over 50% in size
# Method in brief: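 Antagonist mode: compounds in DMSO are pinned onto VM7Luc4E2 reporter cells, 0.1 nM final 17beta-estradiol is added, and after 22 h at 37C luciferase luminescence is measured with ONE-Glo.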
# [6] = qHTS assay to identify small molecule HDAC inhibitors (AID 1259364);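 note: wild-type HCT-116 cells with endogenous class I/II HDAC activity; top concentration of the series differs between compounds; nearly all actives have a fitted effect of over 45% in size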
# Method in brief: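 Cells (HCT-116, wild type) are seeded at 1,500 per well, incubated overnight, treated with compound in DMSO for 2 hr, then developed with HDAC-Glo I/II reagent for 30 min at room temperature.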
# [7] = qHTS assay to identify small molecule agonists of the sonic hedgehog signaling (Shh) pathway - cell viability counter screen (AID 1259366); note: nearly all actives have a fitted effect of over 50% in size
# Method in brief: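 Viability measured fluorometrically (CellTiter-Fluor, 1hr, 37C) in 3T3 Gli1-Luc reporter cells after 23hr compound exposure within a 24hr incubation at 37C/5% CO2.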
# [8] = qHTS assay to identify small molecule antagonists of the sonic hedgehog signaling (Shh) pathway (AID 1259369; calls by dose curve; note: nearly all actives have a fitted effect of over 45% in size; note: potency is the fitted concentration of half-maximal effect)
# Method in brief: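 Cells are plated and held 4hr at 37 C, compounds (DMSO) are pinned in, conditioned medium is added to stimulate the pathway, and after 24hr luciferase reagent is added for 30min before luminescence is read.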
# [9] = qHTS assay to identify small molecule agonists of the androgen receptor (AR) signaling pathway in the presence of an antagonist - cell viability counter screen (AID 1259379);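 note: MDA-kb2 human breast cancer cells carrying an MMTV luciferase reporter; series mostly up to about 92 µM; nearly all actives have a fitted effect of over 25% in size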
# Method in brief: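 Cytotoxicity is assessed by CellTiter-Fluor in MDA-kb2 cells carrying an MMTV-driven luciferase reporter. Cells receive 3.0uM nilutamide plus compounds at 15 concentrations and incubate 16 hr at 37C without CO2 before fluorescence reading.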
# [10] = qHTS assay to identify small molecule agonists of the estrogen receptor beta (ER-beta) signaling pathway - cell viability counter screen (AID 1259380); note: nearly all actives have a fitted effect of over 30% in size
# Method in brief: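 Cytotoxicity is measured in parallel with the reporter screen: after 16 hr compound exposure at 37C and a 2 hr LiveBLAzer step, CellTiter-Glo is added to the same ER-beta-UAS-bla HEK293T wells and luminescence read after 30 min.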
# [11] = biological target: Androgen receptor (Homo sapiens) (UniProt P10275); assay: qHTS assay to identify small molecule agonists of the androgen receptor (AR) signaling pathway in the presence of an antagonist (AID 1259381; calls by dose curve; note: nearly all actives have a fitted effect of over 15% in size)
# Method in brief: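 Agonist-mode confirmation screen: human MDA-kb2 cells stably expressing luciferase under an MMTV promoter bearing AR and GR response elements, co-treated with 3.0uM nilutamide (final). Luminescence measured after 16hr compound incubation.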
# [12] = qHTS assay to identify small molecule antagonists of the estrogen receptor beta (ER-beta) signaling pathway - cell viability counter screen (AID 1259382);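 note: HEK293T cells carrying ER-beta-UAS-bla reporter stimulated with estradiol; series mostly up to about 92 µM; nearly all actives have a fitted effect of over 55% in size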
# Method in brief: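 Cytotoxicity counter screen multiplexed with the beta-lactamase antagonist assay: GripTite HEK293T ER-beta-bla cells were treated 16 hr with test chemicals in the presence of 1nM 17-beta-estradiol, and viability was measured by CellTiter-Glo.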
# [13] = biological target: Estrogen receptor (Homo sapiens) (UniProt P03372); assay: qHTS assay to identify small molecule agonists of the estrogen receptor alpha (ER-alpha) signaling pathway in the presence of an antagonist (AID 1259383; calls by dose curve; note: top concentration of the series differs between compounds; nearly all actives have a fitted effect of over 15% in size)
# Method in brief: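 Agonist-mode confirmation in the presence of the ER antagonist ICI-182,780 at 10.0nM final. Breast-derived VM7Luc4E2 reporter cells were exposed to compounds for 22hr, and ERE-driven luciferase was quantified by luminescence.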
# [14] = qHTS assay to identify small molecule agonists or antagonists of the thyroid stimulating hormone receptor (TSHR) signaling pathway - wild type cell line counter screen (AID 1259384; calls by dose curve)
# Method in brief: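 Counter screen in untransfected Hek293: compounds (15-point titration, triplicate) plus phosphodiesterase inhibitor Ro20-1724 added after 18 h plating; 30 min RT. Intracellular cAMP via competitive d2/cryptate immunoassay, 1 h incubation.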
# [15] = qHTS assay to identify small molecule HDAC inhibitors - cell viability counter screen (AID 1259365); note: series mostly up to about 92 µM; nearly all actives have a fitted effect of over 50% in size
# Method in brief: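 Viability readout: CellTiter-Glo luminescence. Wild-type HCT-116 cells, 2hr compound treatment following overnight attachment at 37 C.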
# [16] = qHTS assay to identify small molecule antagonists of the sonic hedgehog signaling (Shh) pathway - cell viability counter screen (AID 1259367); note: nearly all actives have a fitted effect of over 55% in size
# Method in brief: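 Viability was read by CellTiter-Fluor fluorescence in the same wells, reagent added 23 hr into compound treatment and incubated 1 hr at 37C. The 3T3 Gli1-Luc reporter cells (2,000/well) received conditioned medium after compound and ran 24 hr.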
# [17] = qHTS assay to identify small molecule agonists of the sonic hedgehog signaling (Shh) pathway (AID 1259368; calls by dose curve;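 note: NIH/3T3-derived 3T3Gli1-Luc cells carrying a stable Gli1-driven firefly luciferase reporter; series mostly up to about 92 µM; nearly all actives have a fitted effect of over 15% in size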)
# Method in brief: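 Cells of a mouse NIH/3T3 clone stably expressing luciferase under the Gli1 transcriptional response element are exposed to test chemicals for 24 hr at 37 C. Pathway activation is detected as a rise in luminescence.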
# [18] = biological target: Estrogen receptor beta (Homo sapiens) (UniProt Q92731); assay: qHTS assay to identify small molecule agonists of the estrogen receptor beta (ER-beta) signaling pathway (AID 1259377; active = well fitted activation curve with a large enough effect in the signal ratio in the repeat runs, not every such curve was filed as active; the % refers to the signal ratio)
# Method in brief: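 A UAS-controlled beta-lactamase reporter in ER-beta-UAS-bla HEK293T cells reports receptor activation. Compounds act for 16 hr at 37C in 2% charcoal-stripped serum, and a FRET substrate is read by fluorescence after 2 hours.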
# [19] = biological target: Estrogen receptor beta (Homo sapiens) (UniProt Q92731); assay: qHTS assay to identify small molecule antagonists of the estrogen receptor beta (ER-beta) signaling pathway (AID 1259378; active = well fitted inhibition curve with a large enough effect in the signal ratio in the repeat runs, not every such curve was filed as active; the % refers to the signal ratio)
# Method in brief: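 Antagonist mode: compounds added to beta-lactamase reporter HEK293T ER-beta-UAS cells stimulated with E2 (1nM final), 16 hr at 37C. LiveBLAzer B/G FRET substrate, 2 hours room temperature, fluorescence read-out.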
# [20] = qHTS assay to identify small molecule phospholipidosis (PLD) inducers (AID 1259344; active = well fitted curve in the direction sought with a large enough effect; an effect the other way counts as inactive or inconclusive)
# Method in brief: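 Phospholipid accumulation was scored by imaging: fixed, Hoechst-counterstained HepG2 cells stained with LipidTOX Red after 24 h compound exposure at 37 C. Read-outs were pit count and pit intensity per well or per cell, with amiodarone and DMSO controls.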
# Chain of Estrogen receptor beta (Homo sapiens) (Q92731 whole entry, looked up): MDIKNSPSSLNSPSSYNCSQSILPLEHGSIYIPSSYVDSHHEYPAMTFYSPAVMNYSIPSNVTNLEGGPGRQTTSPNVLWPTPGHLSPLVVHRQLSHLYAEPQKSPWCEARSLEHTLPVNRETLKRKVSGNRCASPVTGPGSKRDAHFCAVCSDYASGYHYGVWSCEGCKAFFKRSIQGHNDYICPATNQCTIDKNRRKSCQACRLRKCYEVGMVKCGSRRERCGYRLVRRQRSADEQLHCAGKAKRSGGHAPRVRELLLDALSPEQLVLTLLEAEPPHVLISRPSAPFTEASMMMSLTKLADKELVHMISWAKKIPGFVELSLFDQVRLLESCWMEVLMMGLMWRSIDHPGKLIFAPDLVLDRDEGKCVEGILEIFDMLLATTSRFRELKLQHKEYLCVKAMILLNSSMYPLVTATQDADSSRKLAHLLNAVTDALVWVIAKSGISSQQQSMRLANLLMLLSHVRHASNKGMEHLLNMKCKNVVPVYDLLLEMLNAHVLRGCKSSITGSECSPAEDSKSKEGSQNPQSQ
# Chain of Androgen receptor (Homo sapiens) (P10275 whole entry, looked up): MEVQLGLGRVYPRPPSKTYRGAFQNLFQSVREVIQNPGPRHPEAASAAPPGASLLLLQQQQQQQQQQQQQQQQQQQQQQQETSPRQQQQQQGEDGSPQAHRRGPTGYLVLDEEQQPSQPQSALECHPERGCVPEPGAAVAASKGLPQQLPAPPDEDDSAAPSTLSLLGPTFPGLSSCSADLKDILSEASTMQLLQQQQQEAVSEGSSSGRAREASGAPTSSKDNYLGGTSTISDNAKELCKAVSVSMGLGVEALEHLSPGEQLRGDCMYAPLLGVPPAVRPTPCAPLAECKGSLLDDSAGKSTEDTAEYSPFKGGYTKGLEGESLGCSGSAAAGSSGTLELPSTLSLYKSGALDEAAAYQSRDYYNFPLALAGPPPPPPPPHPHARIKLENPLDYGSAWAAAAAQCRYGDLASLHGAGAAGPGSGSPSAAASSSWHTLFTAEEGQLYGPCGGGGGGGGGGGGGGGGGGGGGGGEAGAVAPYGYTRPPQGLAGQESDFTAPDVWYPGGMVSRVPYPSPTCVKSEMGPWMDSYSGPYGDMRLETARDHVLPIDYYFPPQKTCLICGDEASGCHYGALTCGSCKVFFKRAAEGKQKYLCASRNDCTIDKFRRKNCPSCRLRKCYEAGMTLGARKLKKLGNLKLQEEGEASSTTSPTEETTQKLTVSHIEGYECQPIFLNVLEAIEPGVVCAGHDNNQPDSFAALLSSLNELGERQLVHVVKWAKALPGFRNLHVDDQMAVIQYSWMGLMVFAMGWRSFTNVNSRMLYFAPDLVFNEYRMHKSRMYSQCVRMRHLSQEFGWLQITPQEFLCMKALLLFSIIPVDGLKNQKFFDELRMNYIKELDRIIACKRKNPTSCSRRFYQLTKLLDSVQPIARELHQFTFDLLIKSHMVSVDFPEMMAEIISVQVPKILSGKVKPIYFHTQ
# Chain of Estrogen receptor (Homo sapiens) (P03372 whole entry, looked up): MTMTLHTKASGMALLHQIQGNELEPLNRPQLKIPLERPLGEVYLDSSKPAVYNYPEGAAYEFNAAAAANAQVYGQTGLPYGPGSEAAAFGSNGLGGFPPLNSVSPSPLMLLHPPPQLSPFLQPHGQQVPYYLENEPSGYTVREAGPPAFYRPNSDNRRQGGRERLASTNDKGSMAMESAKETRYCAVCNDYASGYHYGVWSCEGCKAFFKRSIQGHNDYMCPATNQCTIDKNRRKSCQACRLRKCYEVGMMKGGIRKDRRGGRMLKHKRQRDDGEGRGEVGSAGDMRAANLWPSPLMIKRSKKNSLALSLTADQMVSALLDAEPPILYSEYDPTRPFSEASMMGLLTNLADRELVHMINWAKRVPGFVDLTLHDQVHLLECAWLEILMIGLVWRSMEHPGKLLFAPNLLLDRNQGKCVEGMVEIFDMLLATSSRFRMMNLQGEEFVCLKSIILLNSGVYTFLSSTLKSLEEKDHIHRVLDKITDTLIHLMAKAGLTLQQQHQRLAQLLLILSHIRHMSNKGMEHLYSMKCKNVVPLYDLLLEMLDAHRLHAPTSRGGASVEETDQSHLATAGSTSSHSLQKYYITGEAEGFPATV
Structure (SMILES),Potency [1],Potency [2],outcome [3],Potency [4],Potency [5],Potency [6],Potency [7],Potency [8],Potency [9],Potency [10],Potency [11],outcome [12],Potency [13],outcome [14],outcome [15],Potency [16],Potency [17],outcome [18],Potency [19],outcome [20]
CC(C)(C)c1cccc(O)c1,inactive,inactive,inactive,inactive,inactive,inactive,inactive,inactive,inactive,inactive,inactive,inactive,inactive,inactive,–,–,–,–,–,–
N#CSCC(=O)O,inactive,inactive,inactive,inactive,–,inactive,inactive,inactive,inactive,inactive,inactive,inactive,inactive,inactive,inactive,inactive,inactive,inactive,inactive,–
OCCN(CCO)c1ccccc1,inactive,inactive,inactive,inactive,–,inactive,inactive,inactive,inactive,–,inactive,inactive,inactive,–,inactive,–,inactive,–,inactive,–
C=Cc1ccccc1,inactive,inactive,inactive,–,inactive,inactive,inactive,inactive,inactive,inactive,–,inactive,inactive,–,inactive,inactive,inactive,inactive,inactive,inactive
NCCCN1CCN(CCCN)CC1,inactive,inactive,inactive,inactive,inactive,inactive,–,inactive,inactive,inactive,inactive,inactive,inactive,inactive,inactive,inactive,inactive,–,–,–
O=Cc1ccc(O)c(O)c1O,inactive,inactive,inactive,inactive,–,inactive,–,26.6 µM (active),–,inactive,inactive,–,–,inactive,inactive,–,inactive,–,–,–
CC1=C(CC(=O)O)c2cc(F)ccc2/C1=C\c1ccc(S(C)(=O)=O)cc1,inactive,inactive,inactive,inactive,–,inactive,–,–,inactive,–,inactive,inactive,inactive,–,inactive,inactive,inactive,inactive,–,inactive
CC(=O)OC(C)OC(C)=O,inactive,inactive,inactive,inactive,–,inactive,inactive,inactive,inactive,inactive,inactive,inactive,–,inactive,inactive,inactive,inactive,inactive,inactive,–
